HepG2 tox – counter-screen for TGF-b inhibitors: cytotoxicity in HepG2 cells | Potency, µM (highest dose often 46.1 µM), most hits filed as cytotoxic | HepG2 CAGA-GFP viability, ATP luminescence, 18 h | 0.76% of 410,000 active
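CellTiter-Glo luminescence gave cytotoxicity after 18 hours at 37 degrees C. The cells were HepG2 CAGA-GFP in 1% FBS DMEM, stimulated with 500 pg/mL TGF-beta after compound addition. %Activity was normalised to no-cell wells (complete cell-killing) and DMSO (no toxicity), and curves were fitted and classified.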
S2 tox – viability counter-screen for ATXN expression inhibitors; S2 cells (HEK-293 line with an ATXN2-luciferase reporter) viability, CellTiter-Fluor protease fluorescence, 24 h; Potency, µM (top dose mostly 56.7 µM), usual class: cytotoxic; 0.49% of 400,000 active; AID 651635; also: nearly all actives have a fitted effect of over 40% in size
ATXN2 expr inh – ATXN2 expression inhibition | HEK-293 ATXN2-luciferase reporter, luminescence, 24 h | Potency, µM (titrated, usually from 57 µM), actives largely listed as inhibitors | 0.72% of 360,000 active; also: nearly all actives have a fitted effect of over 55% in size
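qHTS (up to 57 uM final) was run with 24 h compound exposure of reporter cells at 37 °C. Each well was multiplexed: SteadyGlo luminescence measured ATXN2-luciferase expression after a fluorogenic Gly-Phe-AFC viability readout (25 uM final).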
TGFb inhibitor – TGF-b pathway inhibition; HepG2 CAGA-GFP TGF-b/SMAD3 reporter, GFP fluorescence, 18 h; TGF-beta stimulated, 500 pg/mL final; Potency, µM (highest dose often 46.1 µM), hits mostly inhibitors; 1.2% of 410,000 active; AID 588855; also: nearly all actives have a fitted effect of over 65% in size
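First, reporter cells (HEPG2 CAGA-GFP) rested 2 h at 37 degrees C. Next, compounds were pinned in and TGF-beta added to 500 pg/mL final. After 18 h, GFP was imaged per cell and summed per well.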
Six1-Eya2 blk – inhibitors of human Six1/Eya2 interaction | AlphaScreen GST-Six1/His-Eya2 binding, biochemical; active compounds read low | activity change, % (concentration not given with the values) | 0.56% of 360,000 active | AID 651725; in the data active = activity change below about -65%; inconclusive = mostly about -30% to -63%
Target sequence (O00167 whole entry, looked up): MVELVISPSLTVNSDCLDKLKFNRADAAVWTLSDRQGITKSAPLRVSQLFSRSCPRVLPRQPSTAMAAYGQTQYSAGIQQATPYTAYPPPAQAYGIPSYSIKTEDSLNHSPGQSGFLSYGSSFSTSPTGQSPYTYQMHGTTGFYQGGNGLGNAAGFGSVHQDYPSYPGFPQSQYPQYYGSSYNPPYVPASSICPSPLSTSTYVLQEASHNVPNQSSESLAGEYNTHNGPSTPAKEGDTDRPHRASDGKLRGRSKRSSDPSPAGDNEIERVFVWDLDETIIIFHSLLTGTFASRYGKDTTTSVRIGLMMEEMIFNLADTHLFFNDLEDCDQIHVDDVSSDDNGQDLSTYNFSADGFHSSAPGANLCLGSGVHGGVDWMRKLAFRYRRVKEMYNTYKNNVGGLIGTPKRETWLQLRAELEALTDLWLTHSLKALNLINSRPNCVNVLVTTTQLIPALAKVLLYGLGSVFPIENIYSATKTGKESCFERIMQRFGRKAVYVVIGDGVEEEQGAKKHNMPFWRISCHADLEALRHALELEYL
Target sequence (Q15475 whole entry, looked up): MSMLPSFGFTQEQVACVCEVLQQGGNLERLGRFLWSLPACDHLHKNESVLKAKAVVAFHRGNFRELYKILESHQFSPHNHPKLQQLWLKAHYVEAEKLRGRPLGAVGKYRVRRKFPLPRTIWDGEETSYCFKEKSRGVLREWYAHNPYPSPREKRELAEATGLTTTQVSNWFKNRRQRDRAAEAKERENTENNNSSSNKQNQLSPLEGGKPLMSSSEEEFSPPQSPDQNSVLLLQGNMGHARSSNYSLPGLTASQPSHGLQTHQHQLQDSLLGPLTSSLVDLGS
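AlphaScreen luminescence read after one hour at 37 °C in darkness. Pin-transferred compounds met GST-Six1 and His-Eya2 protein (5X stock 250 nM/500 nM) plus glutathione donor and Ni-chelate acceptor beads (5X, 50 ug/mL).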
CtBP-E1A inh – blocks the CtBP interaction with E1A | activity change, % (no concentration beside the values) | AlphaScreen GST-E1A/His-CtBP binding, 1536-well; active compounds read low | AID 651724 | 0.49% of 340,000 active; in the data active = activity change below about -65%; inconclusive = mostly about -30% to -63%
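Homogeneous bead-based format: GST-tagged E1A captured on glutathione donor beads, His-tagged CtBP on nickel acceptor beads; compounds precede bead addition by 2 h at 37 °C.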
A number is an active result; . = inactive; ? = inconclusive; / = no result given; ! = a repeat was not active. Compounds with a hit are over-represented: about 2.8% of the library has one in this group of screens. Unless noted, calls follow the shape of the dose curve; as a rule, active = well fitted curve in the direction sought with a large enough effect; inconclusive = small, poorly fitted or top-dose-only effect, or another doubt; inactive = no such curve, though single readings can be large; an effect the other way counts as inactive or inconclusive.

SMILES	HepG2 tox	S2 tox	ATXN2 expr inh	TGFb inhibitor	Six1-Eya2 blk	CtBP-E1A inh
Cc1[nH]n(-c2ccccc2)c(=O)c1/C=N/NC(=O)COc1ccccc1[N+](=O)[O-]	.	.	?	.	-79	-88
NCC12CC3CC(C1)CC(c1ccc(Br)cc1)(C3)C2	13µM	/	/	?	.	/
Nc1nc(Sc2ccc([N+](=O)[O-])c3nonc23)c2[nH]cnc2n1	.	/	14µM	?	?	.
COc1ccc(C(=O)NCC(=O)N/N=C/c2ccco2)cc1OC	.	.	.	.	.	.
CCOC(=O)c1c(C)n(-c2ccccc2)c2ccc(OC(=O)c3ccccc3NC(=O)C(C)(C)C)cc12	22.4µM	25.1µM	?	?	/	/
CC(C)Cn1c([N+](=O)[O-])nc2c1c(=O)[nH]c(=O)n2C	11µM	/	?	?	.	.
Cc1ccc(-c2nc3c4cnn(-c5cc(Cl)ccc5Cl)c4ncn3n2)cc1	.	/	/	/	/	/
c1ccc(CNc2nc(NCc3ccccc3)c3ccccc3n2)cc1	.	/	?	?	.	.
c1coc(CNc2nc(NCc3ccco3)c3ccccc3n2)c1	.	/	/	0.71µM	/	/
CC(O)(COc1ccccc1)c1ccc2c(c1)CN(C/C=C/c1ccco1)CCO2 (configuration not stated)	/	.	/	/	/	/
COc1ccc(-c2csc(C3=C(O)CN(C(C)C)C3=N)n2)cc1OC	.	.	.	.	?	-77.4
CCC(C(=O)Nc1ccccc1OC)n1c(C(=O)OC)cc2sc(Cl)cc21 (configuration not stated)	.	.	.	.	/	/
Cc1ccc(/C=C2\S/C(=N/S(=O)(=O)c3cccs3)NC2=O)cc1	.	.	/	.	-66.6	/
C[C@H]1CN([C@@H](C)CO)C(=O)Cc2cc(NS(C)(=O)=O)ccc2O[C@@H]1CN(C)Cc1ccc(Cl)c(Cl)c1	.	?	.	11µM	.	.
CCCCNC(=S)Nc1ccc2[nH]c(=O)[nH]c2c1	.	.	.	.	.	-67
CCOc1ccc(NC(=O)C2CCN(c3nnc(-n4c(C)ccc4C)s3)CC2)cc1	.	/	/	/	/	/
COc1ccc(C(=O)C(CN2CCCC2)c2ccccc2)cc1 (configuration not stated)	32µM	/	?	11µM	.	.
NC(COCc1ccccc1)c1csc(Nc2ncccn2)n1 (configuration not stated)	.	.	.	.	-80.9	-85.0
NC(=O)C1CCN(C2=C(NS(=O)(=O)c3ccc(Br)cc3)C(=O)c3ccccc3C2=O)CC1	.	?	?	?	?	?
COC(=O)c1cc2c(cc1NC(=O)c1c(C)nn(-c3ccc(C)cc3)c1-n1cccc1)OCO2	.	/	/	.	/	/
CCOC(=O)C1=C(CSc2nc3ccccc3s2)NC(=O)NC1c1cc(C)ccc1C (configuration not stated)	11.2µM	?	.	11.2µM	.	.
O=C(N/N=C/c1ccc(O)cc1O)C1CC1	.	.	/	.	.	/
O=C(CSc1ccc(-c2ccccn2)nn1)c1ccc([N+](=O)[O-])cc1	.	.	.	.	-67	-83
Cc1c(C)n(CCC#N)c2ccccc12	.	?	.	.	.	.
O=C(N/N=C\c1c(O)ccc2ccccc12)c1ccc(Cn2cccn2)o1	.	.	3.55µM	.	-85.6	-73.0
SMILES	HepG2 tox	S2 tox	ATXN2 expr inh	TGFb inhibitor	Six1-Eya2 blk	CtBP-E1A inh
CCOc1ccc(OCc2cccc(C(=O)N/N=C/c3cccnc3)c2)cc1	.	.	2.1µM	.	.	.
Cc1ccc2c(c1)CN(CCNC(=O)c1cc3ccccc3oc1=O)CC(C)O2 (configuration not stated)	/	.	/	/	/	/
CS(=O)(=O)c1ncc(Cl)c(C(=O)Nc2ccc3ccccc3c2)n1	5.6µM	20µM	?	5µM	.	.
Cc1nc2c(C(=O)NCCc3ccc(Cl)cc3)cnn2c(C)c1Cc1ccc(F)cc1	.	/	/	7.08µM	/	/
CC(C)N(CCO)Cc1nc(N2CCOCC2)c2cc(Cl)ccc2n1	/	.	/	/	/	/
CCOc1ccc(NC(=O)c2ccc(NC(=S)NC3CCCCC3)cc2)cc1	17.8µM	?	.	?	.	.
CCCCCCN1C[C@H](n2cc(C3CC3)nn2)[C@@H](O)C[C@@H]1c1ccccc1	.	?	?	?	.	.
CC1CCN(c2cc3c(cc2F)c(=O)c(S(=O)(=O)c2ccc(Cl)cc2)cn3C)CC1	.	/	/	.	/	/
O=C1C(Cl)=C(N2CCC(C(=O)O)CC2)C(=O)c2ccccc21	.	.	25µM	?	.	.
CSc1nc2c(c(=O)[nH]c(=O)n2C)n1C/C=C(\C)Cl	.	.	.	.	.	.
Cc1oc(-c2ccc(Cl)cc2)nc1Cn1c(=O)cc(C)c2c(C)nn(-c3ccccc3)c21	.	.	.	.	/	/
Cc1ccc2c(c1)c(=O)c(C(=O)c1ccc3c(c1)OCO3)cn2Cc1cccc(F)c1	.	?	.	?	/	/
CC(C)C(N)c1csc(Nc2ccc(C(F)(F)F)cn2)n1 (configuration not stated)	.	?	?	?	.	?
Cn1c2ccccc2c2nnc(SCC(=O)Nc3cccc(C(=O)O)c3)nc21	.	.	.	.	-67	?
O=C(Oc1ccc(Br)cc1C(=S)N1CCOCC1)c1ccc([N+](=O)[O-])cc1[N+](=O)[O-]	.	.	.	.	-94.3	?
CC(C)=CCCC1(C)C=Cc2c(c(C)cc3c2[nH]c2cc(O)ccc23)O1 (configuration not stated)	11.2µM	28.2µM	?	11.2µM	.	.
CSc1nc2sc3c(c2c(=O)n1-c1ccccc1)CCC(C(C)(C)C)C3 (configuration not stated)	.	.	.	.	/	/
CCN1CCN(Cc2ccc(NC(=O)c3ccc(C)c(NC(=O)c4c[nH]c5cc(C(F)(F)F)ccc5c4=O)c3)cc2C(F)(F)F)CC1	15.8µM!	7.08µM	3.98µM!	11.2µM	.	.
Cc1cccc(N(C)C(=O)CCS(=O)(=O)c2ccc3c(c2)oc(=O)n3C)c1	.	.	.	.	/	/
O=C(N/N=C/c1cc([N+](=O)[O-])ccc1O)c1cccc(NC(=O)c2cccc(Cl)c2)c1	.	.	.	.	.	.
CC(C)(C)n1ncc2c(=O)n(Cc3ccc(Cl)c(F)c3)cnc21	.	/	/	.	/	/
O=C(N(c1ccccc1)c1ccccc1)N(c1ccccc1)c1ccccc1	.	?	/	16µM	.	/
COC(=O)c1c(OCc2ccccn2)cc(=O)n2c1CCN(C(=O)c1cc(C(C)C)nn1C)CC2	/	.	/	/	/	/
NC(=O)C1CCCN(Cc2ccc3c(c2)CN(Cc2cn[nH]c2-c2ccc(F)cc2)CCO3)C1 (configuration not stated)	/	.	/	/	/	/
CC(C)(C)NC(=O)C(c1ccc(-c2ccccc2)cc1)N(C[C@H]1CC[C@@H]([C@@H]2CC[C@H](CO)O2)O1)C(=O)c1ccc2ccccc2c1 (some centres not stated)	.	20µM	?	?	.	.
CC(C)(CNC(=O)c1cnn(-c2nccc(-c3ccccc3F)n2)c1C1CC1)N1CCOCC1	/	.	/	/	/	/
CSc1nnc(CNC(=O)c2cccc3ccccc23)n1-c1ccccc1C	/	.	/	/	/	/
CSc1ccc(NC(=O)C2(C)CCN2C(=O)c2cc(C)n(C)n2)cc1 (configuration not stated)	.	.	.	.	.	.
CCOc1ccc(NC(=O)CCc2nc3cccnc3n2Cc2ccc(OC)cc2)cc1	.	/	/	.	/	/
O=C(Nc1cn[nH]c1-c1nc2ccc(CN3CCOCC3)cc2[nH]1)NC1CC1	/	/	5.4µM	/	/	/

Assay outcomes: PubChem BioAssay, National Center for Advancing Translational Sciences (NCATS)
